Here are results for 43 sequences from article PMC7819943, “Rice protein-binding microarrays: a tool to detect cis-acting elements near promoter regions in rice”.

Whole data set: some 39,000 sequences, median “fluorescence intensity (a.u.)” near 4,300, cut for the highest 2% near 39,000. The sample as a whole holds a higher share of the highest values than the screen did.

The target in this test is T1, OsSMF1 (Oryza sativa, UniProt Q6ZLB0 1-436).
T1 sequence: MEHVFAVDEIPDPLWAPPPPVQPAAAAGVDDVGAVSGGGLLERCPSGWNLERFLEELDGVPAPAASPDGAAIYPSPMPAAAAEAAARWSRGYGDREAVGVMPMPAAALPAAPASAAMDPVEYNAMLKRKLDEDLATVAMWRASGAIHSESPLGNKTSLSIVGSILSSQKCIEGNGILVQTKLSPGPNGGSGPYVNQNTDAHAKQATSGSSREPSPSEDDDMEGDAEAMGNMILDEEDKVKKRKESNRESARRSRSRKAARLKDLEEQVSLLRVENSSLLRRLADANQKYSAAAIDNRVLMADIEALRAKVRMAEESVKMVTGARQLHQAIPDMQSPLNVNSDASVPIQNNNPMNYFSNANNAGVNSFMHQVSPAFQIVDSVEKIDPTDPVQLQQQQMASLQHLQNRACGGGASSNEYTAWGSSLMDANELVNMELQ
Nature of the test: protein-binding microarray (RPBM); PBS, 2% BSA, 51.3 ng/ul salmon testes DNA, 50 uM zinc acetate, 200 nM TF, 25 C, 1 h; high values mean tight binding. Conditions: protein: recombinant; tags: N-terminal polyhistidine and DsRed monomer fusion (pET32a); chain copies: 2; label: CyDye5-dUTP incorporated in the synthesized complementary strand; 3' TTTTT single-stranded linker to array surface; dsDNA, one strand shown. Put shortly:
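The binding signal for each feature is its fluorescence intensity in arbitrary units. An Axon 4000B scanner was used to read a custom Agilent array that had been made double-stranded with Cy5-dUTP primer extension, blocked with 2% BSA, incubated at 25 °C for 1 h with 200 nM protein in PBS, 2% BSA, salmon testes DNA and 50 µM zinc acetate, and washed. The protein was an N-terminal polyhistidine–DsRed transcription factor fusion from E. coli BL21-CodonPlus, purified on Ni–NTA.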
In the case of “TTTATGATAACTTTGAGTCATATCATTTTGGTAAGTCCTACGGAGTCACCTAGTGCAG”, the binding signal was 3140 fluorescence intensity (a.u.).
Consider “TCCCCTTCTTCACCGATGCGGCGATGCGCGCGCCTTCTTCCGGAGTCACCTAGTGCAG”, for which the binding signal was 27500 fluorescence intensity (a.u.).
With “TATTTTGGAGCGGACGAAGTAATAATATAGTACACGTCGGCGGAGTCACCTAGTGCAG”, the binding signal is 5310 fluorescence intensity (a.u.).
Take “GAAACAAACACATCAGATGACGTTTGTTGAAATGCCTAACCGGAGTCACCTAGTGCAG”: the binding signal is 5000 fluorescence intensity (a.u.).
For the sequence “TGAGCTGCTTTTACACGTTGCTTTATTGACACTTGTTCACCGGAGTCACCTAGTGCAG”, the binding signal is 45500 fluorescence intensity (a.u.).
As for “TTTCCTTGGAGAATCCAGATCAGCTTCCTAATCACCCTCACGGAGTCACCTAGTGCAG”, the binding signal is 4040 fluorescence intensity (a.u.).
As for “AAAGCGTTCCGCGGCGCCGCCGTGGCGTCCGGCGTCCGGCCGGAGTCACCTAGTGCAG”, the binding signal is 3900 fluorescence intensity (a.u.).
In the case of “TCTGATATGGCATTGACGTGACACTTACGTGGCAATTCGACGGAGTCACCTAGTGCAG”, the binding signal was 12500 fluorescence intensity (a.u.).
In the case of “AAGGTTTGGAACATTCTGTTACCTATGAATACTGCACAGGCGGAGTCACCTAGTGCAG”, the binding signal is 11700 fluorescence intensity (a.u.).
As for “CTTCTTTCCCGCACGCGCGGCTCGCGCATGCATGCACGATCGGAGTCACCTAGTGCAG”, the figure is 15000 fluorescence intensity (a.u.).
Consider “TTTCTCGGAATTTCTGGAAATTTTCTTGGAATTAGTAGAACGGAGTCACCTAGTGCAG”, for which the binding signal is 65500 fluorescence intensity (a.u.).
For “ACAAATTATAAGTAACAAACTTTTGTGACGTATAGTAGCCCGGAGTCACCTAGTGCAG”, the binding signal was 4440 fluorescence intensity (a.u.).
On to “AGCGAGACACTTTGAGATTTAGTATGAGTCATGTAAATTACGGAGTCACCTAGTGCAG”, for which the binding signal is 7830 fluorescence intensity (a.u.).
Turning to “ACTAAGCTGCCACGTGGATGCCACGTCAGCGAAAACCACCCGGAGTCACCTAGTGCAG”, the binding signal is 61800 fluorescence intensity (a.u.).
Turning to “CCGTCGTGCTGGGTGTGGCGCCGGAGAAGAAGGCGCAGCACGGAGTCACCTAGTGCAG”, the binding signal was 41700 fluorescence intensity (a.u.).
Then “AACGACGGCGAATTCTACCTCCCCGGGTATCTGGACCTCGCGGAGTCACCTAGTGCAG”, with 42900 fluorescence intensity (a.u.).
With “TAGCAGGTTTCCTGCCAACTTGGCACACTTGCTTCGTGGTCGGAGTCACCTAGTGCAG”, the binding signal is 3620 fluorescence intensity (a.u.).
As for “GTTGTTGTTCTTGGATGTGAATGTGAATAATGTGATGTTTCGGAGTCACCTAGTGCAG”, the figure is 3350 fluorescence intensity (a.u.); as for “GGTAGCTGATACAGGTATGCAGACGAAAGATCACACCTATCGGAGTCACCTAGTGCAG”, 32500 fluorescence intensity (a.u.); as for “TTGTGATGTCCATGTCACATGCAGTCCATTAAGGCCCTTGCGGAGTCACCTAGTGCAG”, 5190 fluorescence intensity (a.u.).
Regarding “GCCGCCGCTCCCTCCCAATGACCCGCCGGATCTCCTAGTGCGGAGTCACCTAGTGCAG”, the binding signal is 3160 fluorescence intensity (a.u.).
As for “ATGTGTAATGACATGACTAGGCATTCCCTTCAGTTAGTCTCGGAGTCACCTAGTGCAG”, the binding signal was 9940 fluorescence intensity (a.u.).
Regarding “GCATGCATTGCCTCTTGCTCGCCTACGTGGTAATGAAAACCGGAGTCACCTAGTGCAG”, the binding signal is 6560 fluorescence intensity (a.u.).
Turning to “CCTTCCGTTCGACGCGACACGCGAGTCATTGCTGCCACCACGGAGTCACCTAGTGCAG”, the binding signal was 3680 fluorescence intensity (a.u.).
In the case of “CGACGTCGGCGAGGGAGGGCTTCCTGGGCACGTCGGCGAGCGGAGTCACCTAGTGCAG”, the binding signal is 3150 fluorescence intensity (a.u.).
Then “TCCTCCTTCCTTCCACCTCACCCCAACCCCAACCCCAACCCGGAGTCACCTAGTGCAG”, with 4080 fluorescence intensity (a.u.).
Regarding “AAATGGATGATAAGTATAATTACTTAGAGCAAGTTTAATACGGAGTCACCTAGTGCAG”, the binding signal is 65500 fluorescence intensity (a.u.).
For the sequence “CGCCACCGTCACCGACCGCGCGCGCACGCACGCACACTCCCGGAGTCACCTAGTGCAG”, the binding signal is 3390 fluorescence intensity (a.u.).
Take “GCCACTTGCCCAGGTCACGCACACATTATTGAGCGAGCGACGGAGTCACCTAGTGCAG”: the binding signal was 4590 fluorescence intensity (a.u.).
Turning to “GGCAGGACGGCAGGAGGCCTGTTCGCTTGAGGTGTCTAGCCGGAGTCACCTAGTGCAG”, the binding signal is 39800 fluorescence intensity (a.u.).
Regarding “AGCTGTGTTGCTAATTGTGGCATTGTGATGTGATGATCCCCGGAGTCACCTAGTGCAG”, the binding signal was 3160 fluorescence intensity (a.u.).
As to “CAAATACTACATCACACAGGTCAGCAGAAATTTCACTCTTCGGAGTCACCTAGTGCAG”, the binding signal is 4100 fluorescence intensity (a.u.).
Then “TACACTGGTGGATGTGAATCATTGGAATGCATGCCTCCTGCGGAGTCACCTAGTGCAG”, with 3810 fluorescence intensity (a.u.).
With “TTCTTTGGTGGGTGCCACGTAGGAGAAACCCAGCAGGAGTCGGAGTCACCTAGTGCAG”, the binding signal was 12000 fluorescence intensity (a.u.).
For “GAGGAGGAGGAGGCTGATGTGGCAGCCTGACATGTGGGGCCGGAGTCACCTAGTGCAG”, the binding signal was 7020 fluorescence intensity (a.u.).
For the sequence “AATATGGATTATTACCAAGAATTTATCCGTTGTTTTGCTACGGAGTCACCTAGTGCAG”, the binding signal was 40700 fluorescence intensity (a.u.).
As for “CCACCACGTACAGTGCTTTCCTAGGCAGAAGCCCACTATCCGGAGTCACCTAGTGCAG”, the figure is 3490 fluorescence intensity (a.u.); as for “TACAAGTATAAAACTTTAGATACGTGGGATTAACACGTCACGGAGTCACCTAGTGCAG”, 6470 fluorescence intensity (a.u.).
Turning to “GCTCCTCGCGCTGCTCATCATCCTCCCCTCCACGCCGCCGCGGAGTCACCTAGTGCAG”, the binding signal was 4730 fluorescence intensity (a.u.).
For the sequence “AGGATTTCATGTGTTTTGGTTAACATATTCATGTGTGTCTCGGAGTCACCTAGTGCAG”, the binding signal is 3500 fluorescence intensity (a.u.).
Then “CTCCATCTCGCAGTCGCAGTGCCAGCTAAGGCCTTGTACACGGAGTCACCTAGTGCAG”, with 3240 fluorescence intensity (a.u.).
Regarding “AGATCACACACAACACGCACATCACGAACCGGACCAAACCCGGAGTCACCTAGTGCAG”, the binding signal was 3660 fluorescence intensity (a.u.).
Then “ACCTAAACGAGCCAACACGCACGCTCATCGCATCTTTGCGCGGAGTCACCTAGTGCAG”, with 3810 fluorescence intensity (a.u.).
